AC50 and outcome data for 16 compounds are collected here from PubChem BioAssay (EPA / NIEHS).

Structures are written as SMILES. Inconclusive results are not listed. Activity calls are given as the source filed them. Rule for the calls: active = hit-call score of the fitted dose curve at least 0.9, where 1 is the maximum; inconclusive = response in the unintended direction; inactive = score below 0.9.

The assay in a line: STM_H9_NormalizedViability: Cytotoxicity Assessment at 120 hours in the Stemina devTOX quickPredict H9 human embryonic stem cell (hESC)-based Assay (AID 2283784). The method, then:
STM_H9_viability utilizes undifferentiated H9 cells to measure cell viability.STM_H9_NormalizedViability is a component calculated in the STM_H9_viability assay. It measures cell viability using background corrected relative fluorescence units (RFU) value from the CellTiterFluor Assay normalized to the value of the 0.1% DMSO neutral control treatment (by 96-well plate)Data from the assay component STM_H9_Viability was analyzed at the assay endpoint STM_H9_Viability_Norm in the positive analysis fitting direction relative to DMSO as the negative control and baseline of activity. Using a type of viability reporter, loss-of-signal activity can be used to understand viability.
H9 hESCs maintained in a pluripotent state were exposed to test compound for 72h with chemical replenishment with media replacement every 24h. Cell-conditioned media from the final 24-h treatment period was collected for analysis of the targeted biomarker, and cell viability of the corresponding cell layer was assessed. The chemical library was tested in blinded fashion. Each test plate included 1uM Methotrexate (MTX; Selleck Chemicals, Houston, Texas) as a positive reference, 5 nM MTX as a negative reference, 0.1% DMSO as the neutral (vehicle) control, and sample-level media blanks.H9 cell-conditioned media from the final 24-h treatment period was collected for analysis of the targeted biomarker and cell viability was measured from the corresponding cell layer. Cell viability was measured using the CellTiter-Fluor assay (Promega, Madison, Wisconsin) based on proteolytic cleavage of a substrate to fluorescent signal proportional to the number of living cells. The cell viability Relative Fluorescence Unit (RFU) was background corrected and normalized to mean RFU of the neutral control (0.1% DMSO). The collected H9-cell-conditioned media samples were processed for targeted biomarker analysis as described (Palmer et al., 2013). Briefly, spent media samples were deproteinized (40% acetonitrile) and processed for UPLC-HRMS. Data acquisition was performed using 4 separate UPLC-HRMS systems, consisting of an Agilent 1290 Infinity LC system (Agilent Technologies) interfaced with an Agilent high-resolution mass spectrometer (models G6520A, G6520B, G6530A, and G6224A). A Waters Acquity UPLC BEH Amide column (2.1mm x 50mm, 1.7lm particle size; Waters, Milford, Massachusetts) maintained at 40C was applied for separation of metabolites using a 6.5min solvent gradient with 0.1% formic acid in water and 0.1% formic acid in acetonitrile (1.0ml/min flow rate). Data were acquired using MassHunter Acquisition software (version B 04.00, Agilent Technologies). The extracted ion chromatogram (EIC) areas for ORN, CYSS, and their respective spike-in C13-standards were determined using the Agilent MassHunter Quantitative Analysis software, version B.05.00 or newer (Agilent Technologies), and data were normalized as described in Palmer et al. (2017).
By AC50 is commonly meant the concentration at which the activity in the assay is half-maximal. Regarding `O=S1OCC2C(CO1)C1(Cl)C(Cl)=C(Cl)C2(Cl)C1(Cl)Cl` (stereo unspecified), the AC50 is 78.4 µM (active).

Consider `CCOC1Oc2ccc(OS(C)(=O)=O)cc2C1(C)C` (stereo unspecified), for which the AC50 is 78.7 µM (active).

Turning to `CCC(C)(NC(=O)c1cc(Cl)c(C)c(Cl)c1)C(=O)CCl` (stereo unspecified), the AC50 is 25.8 µM (active).

For `O=C(NC(=O)c1c(F)cccc1F)Nc1ccc(OC(F)(F)C(F)OC(F)(F)F)c(Cl)c1` (stereo unspecified), the outcome was inactive.

Turning to `CC1(c2ccc(Oc3ccccc3)cc2)OC(=O)N(Nc2ccccc2)C1=O` (stereo unspecified), the AC50 is 3.35 µM (active).

Regarding `CCC(C)Nc1c([N+](=O)[O-])cc(C(C)(C)C)cc1[N+](=O)[O-]` (stereo unspecified), the result was inactive.

In the case of `O=S(=O)(O)C(F)(F)C(F)(F)C(F)(F)C(F)(F)C(F)(F)C(F)(F)C(F)(F)C(F)(F)F`, the result was inactive.

`O=C(Nc1ccccc1)Nc1cnns1`: the outcome was inactive.

Regarding `Cc1[nH]c(=O)n(C(C)(C)C)c(=O)c1Cl`, the outcome was inactive.

`C#CCN1C(=O)COc2cc(F)c(N3C(=O)C4=C(CCCC4)C3=O)cc21`: the half-maximal activity concentration (AC50) is 75.5 µM (active).

Take `O=C(O)C(F)(F)C(F)(F)C(F)(F)C(F)(F)C(F)(F)C(F)(F)C(F)(F)F`: the result was inactive.

For the compound `CCOCN(C(=O)CCl)c1c(C)cccc1CC`, the result was inactive.

Consider `CC(C)(C)C(O)C(Oc1ccc(Cl)cc1)n1cncn1` (stereo unspecified), for which the result was inactive.

As to `CC(C)(C)C(O)/C(=C\c1ccc(Cl)cc1Cl)n1cncn1` (stereo unspecified), the concentration at half-maximal activity (AC50) was 79.1 µM (active).

For the compound `Oc1ccc(Cl)cc1Cc1ccccc1`, the outcome was inactive.

As to `Oc1cc(Cl)ccc1Oc1ccc(Cl)cc1Cl`, the AC50 was 88.2 µM (active).
